This passage reports outcome and AC50 results from PubChem BioAssay (EPA / NIEHS).

The target of experiment [1] is Bile acid receptor (Homo sapiens) (UniProt Q96RI1). The experiment can be described thus: ATG_IR1_CIS: Attagene CIS-FACTORIAL HepG2 Assay for human Nuclear Receptor Subfamily 1 Group H Member 4 (NR1H4), IR1 submotif (AID 2282946). The following applies: IR1 reporter transcription, actives raise or lower the signal. A digest of the protocol: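 Transient MRTU transfection, HepG2; 24 h dosing; RNA → RT-PCR → 6-FAM primer extension → HpaI digest → capillary electrophoresis fluorescence. Gain/loss of signal fitted relative to DMSO.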
Sequence of Bile acid receptor (Homo sapiens) (Q96RI1 whole entry, looked up): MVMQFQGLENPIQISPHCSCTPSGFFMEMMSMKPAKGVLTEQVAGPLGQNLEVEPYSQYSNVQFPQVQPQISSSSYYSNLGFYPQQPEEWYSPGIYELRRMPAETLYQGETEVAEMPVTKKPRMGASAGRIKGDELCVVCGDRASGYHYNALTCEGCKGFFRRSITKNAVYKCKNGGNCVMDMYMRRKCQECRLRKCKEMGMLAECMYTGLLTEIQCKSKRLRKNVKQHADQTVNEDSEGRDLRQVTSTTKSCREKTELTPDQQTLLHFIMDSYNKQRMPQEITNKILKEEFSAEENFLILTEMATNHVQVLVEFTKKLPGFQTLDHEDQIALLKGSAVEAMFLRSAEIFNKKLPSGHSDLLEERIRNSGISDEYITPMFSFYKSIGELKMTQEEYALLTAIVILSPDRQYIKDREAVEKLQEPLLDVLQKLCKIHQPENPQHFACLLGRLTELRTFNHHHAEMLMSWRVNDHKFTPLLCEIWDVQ

Experiment [2] is described as follows: ATG_ISRE_CIS: Attagene CIS-FACTORIAL HepG2 Assay for human Interferon Regulatory Factor 1 (IRF1) binding to an Interferon-Stimulated Response Element (ISRE) (AID 2282948). Particulars: HepG2 ISRE cis-reporter (Attagene), mRNA transcription readout; actives raise or lower the signal. The method, boiled down: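 Transiently transfected HepG2 cells carrying cis-element reporter units, dosed 24 hours. Reporter mRNA quantified by RT-PCR, fluorescent primer extension, HpaI digestion and capillary electrophoresis. Bidirectional fitting relative to DMSO.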

Experiment [3] can be described thus: ATG_M_32_CIS: Attagene CIS-FACTORIAL HepG2 Assay for M32 Transcription Factor (Internal Marker) (AID 2282949).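 Further: background control marker of the multiplexed CIS panel rather than a real target.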 The following applies: HepG2 Attagene cis-factorial M32 reporter, mRNA; actives raise or lower the signal. The method, boiled down: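 Internal background marker read-out: RT-PCR/capillary electrophoresis fluorescence of reporter transcripts from transiently transfected HepG2 cells after 24 h chemical exposure. Activity fitted bidirectionally relative to DMSO negative control.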

Experiment [4] has as its target Hypoxia-inducible factor 1-alpha (Homo sapiens) (UniProt Q16665). The experiment is described as follows: ATG_HIF1a_CIS: Attagene CIS-FACTORIAL HepG2 Assay for human Hypoxia Inducible Factor 1 (HIF1A) (AID 2282951). Particulars: HepG2 Attagene cis-factorial HIF1a reporter transcription; actives raise or lower the signal. A digest of the protocol:
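Measures endogenous transcription-factor activity through cis-regulated reporter mRNA in HepG2. Cells dosed 24 h; transcripts quantified by RT-PCR with 6-FAM-labelled products separated by capillary electrophoresis; DMSO serves as negative control.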

For experiment [5], the target named is Hepatocyte nuclear factor 6 (Homo sapiens) (UniProt Q9UBC0). The experiment is described as follows: ATG_HNF6_CIS: Attagene CIS-FACTORIAL HepG2 Assay for human Hepatocyte Nuclear Factor 6 (HNF6) (AID 2282952). The following applies: HepG2 Attagene cis-factorial HNF6 reporter transcription; actives raise or lower the signal. A digest of the protocol:
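Reporter mRNA induction or loss in HepG2 after 24 h exposure; transient cis-MRTU transfection; fragments quantified by capillary electrophoresis; bidirectional analysis, DMSO as negative control.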

Experiment [6] is described as follows: ATG_MRE_CIS: Attagene CIS-FACTORIAL HepG2 Assay for human Metal Responsive Element (MRE) (AID 2282954). The following applies: HepG2 MRE cis-reporter transcription, Attagene multiplex; actives raise or lower the signal. The method, boiled down:
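HepG2 cells transiently transfected with multiple cis-element reporter units measure endogenous MTF1-driven transcription. After 24 h compound exposure, reporter mRNA is quantified by RT-PCR with 6-FAM labelling, HpaI digestion and capillary electrophoresis; bidirectional fits versus DMSO.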

In experiment [7] the target is Paired box protein Pax-6 (Homo sapiens) (UniProt P26367). The experiment can be described thus: ATG_Pax6_CIS: Attagene CIS-FACTORIAL HepG2 Assay for human Paired Box 6 (PAX6) (AID 2282956). The following applies: HepG2 CIS-FACTORIAL PAX6 reporter transcription, RNA readout; actives raise or lower the signal. The method, boiled down: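 HepG2 cells transiently transfected with cis-promoter-driven multiplexed reporter units sensing endogenous transcription factor activity; 24 h chemical exposure. Reporter mRNA quantified by RT-PCR, 6-FAM labelling, HpaI digestion and capillary electrophoresis; bidirectional fit versus DMSO baseline.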
Sequence of Paired box protein Pax-6 (Homo sapiens) (P26367 whole entry, looked up): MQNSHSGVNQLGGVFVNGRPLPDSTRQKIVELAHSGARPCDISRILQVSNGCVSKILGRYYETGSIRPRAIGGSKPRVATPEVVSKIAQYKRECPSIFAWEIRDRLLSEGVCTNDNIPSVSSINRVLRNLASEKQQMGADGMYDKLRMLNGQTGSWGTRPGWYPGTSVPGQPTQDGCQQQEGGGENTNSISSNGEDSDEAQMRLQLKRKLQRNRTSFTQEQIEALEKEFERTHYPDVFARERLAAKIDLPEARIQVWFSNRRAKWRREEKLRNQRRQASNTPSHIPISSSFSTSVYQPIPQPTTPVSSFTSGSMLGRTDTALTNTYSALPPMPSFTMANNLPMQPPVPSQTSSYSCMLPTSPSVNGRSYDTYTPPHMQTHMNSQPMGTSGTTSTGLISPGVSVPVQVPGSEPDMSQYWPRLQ

Experiment [8] can be described thus: ATG_PXRE_CIS: Attagene CIS-FACTORIAL HepG2 Assay for human Pregnane X Receptor Element (PXRE) (AID 2282957). The following applies: HepG2 Attagene CIS-FACTORIAL PXRE reporter, mRNA; actives raise or lower the signal. A digest of the protocol:
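Transiently transfected HepG2 cells were dosed and incubated for 24 h. RNA was then isolated, DNase-treated, reverse-transcribed and reporter sequences amplified. Labeled, HpaI-digested fragments were quantified by capillary electrophoresis against DMSO.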

A short description of experiment [9]: ATG_PPRE_CIS: Attagene CIS-FACTORIAL HepG2 Assay for human Peroxisome Proliferator-activated Response Element (PPRE) (AID 2282958). Particulars: HepG2 PPRE cis-element reporter, Attagene transcription factor profiling; actives raise or lower the signal. The method, boiled down:
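Cells are first transfected transiently with the multiplexed reporter library, then dosed for 24 h. Total RNA is reverse-transcribed, amplified, fluorescently end-labeled and HpaI-cut before capillary electrophoresis; activity is fitted bidirectionally against DMSO controls.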

Experiment [10] in a line: ATG_RORE_CIS: Attagene CIS-FACTORIAL HepG2 Assay for human RAR-related Orphan Receptor Element (RORE) (AID 2282959). Particulars: HepG2 Attagene cis-factorial RORE reporter, mRNA; actives raise or lower the signal. A digest of the protocol: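 Cells were HepG2 carrying transfected cis-regulated reporter constructs, dosed for 24 hours. Total RNA was reverse-transcribed and reporter cDNA amplified, fluorescently labeled and sized by capillary electrophoresis. Activity was fitted bidirectionally relative to DMSO.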

Experiment [11] can be described thus: ATG_Sox_CIS: Attagene CIS-FACTORIAL HepG2 Assay for human SRY-box transcription factor (SOX) (AID 2282960). Particulars: HepG2 Attagene cis-factorial SOX reporter, mRNA; actives raise or lower the signal. A digest of the protocol: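 Transient MRTU transfection of HepG2; 24 h compound incubation; TriZol RNA, oligo(dT) RT, PCR, 6-FAM primer extension, HpaI cut, CE. Bidirectional fit, DMSO = baseline.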

The nature of experiment [12]: ATG_SREBP_CIS: Attagene CIS-FACTORIAL HepG2 Assay for human Sterol Regulatory Element Binding (SREBP) (AID 2282962). Particulars: HepG2 Attagene cis-factorial SREBP reporter, mRNA; actives raise or lower the signal. A digest of the protocol: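 HepG2 cells transiently transfected with multiplexed cis-promoter reporter units sensing endogenous transcription factors; reporter mRNA measured 24 h after dosing by RT-PCR, 6-FAM labeling, HpaI digestion and capillary electrophoresis. Bidirectional fit versus DMSO.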

Experiment [13] has as its target Signal transducer and activator of transcription 3 (Homo sapiens) (UniProt P40763). The experiment is described as follows: ATG_STAT3_CIS: Attagene CIS-FACTORIAL HepG2 Assay for human Signal Transducer and Activator of Transcription 3 (STAT3) (AID 2282963). The following applies: HepG2, Attagene cis-factorial STAT3 reporter transcription; actives raise or lower the signal. A digest of the protocol: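 HepG2 cells transiently transfected with cis-element-driven multiple reporter transcription units; after 24 h chemical exposure, reporter mRNA measured by RT-PCR, 6-FAM primer-extension labelling, HpaI digestion and capillary electrophoresis. Bidirectional fitting versus DMSO baseline.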

Experiment [14] in a line: ATG_M_06_CIS: Attagene CIS-FACTORIAL HepG2 Assay for M06 Transcription Factor (Internal Marker) (AID 2282950). The following applies: HepG2 Attagene CIS-FACTORIAL M06 internal marker reporter; actives raise or lower the signal. The method, boiled down:
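Steps: transfect HepG2 with multiplexed cis-element reporter constructs; dose chemical 24 h; extract RNA with DNase treatment; reverse-transcribe, PCR-amplify, 6-FAM label, HpaI digest; separate fragments by capillary electrophoresis. Activity fitted both directions versus DMSO.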

Experiment [15] deals with Heat shock factor protein 1 (Homo sapiens) (UniProt Q00613). The experiment can be described thus: ATG_HSE_CIS: Attagene CIS-FACTORIAL HepG2 Assay for human Heat Shock Transcription Factor 1 (HSE) (AID 2282953). The following applies: HepG2 HSE cis-reporter, Attagene RNA transcription; actives raise or lower the signal. The method, boiled down: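 Cells were transfected with cis-element-driven reporter constructs, dosed for 24 h, then total RNA was reverse-transcribed and reporter cDNA amplified, FAM-labelled and digested with HpaI. Fragments were resolved by capillary electrophoresis; gain or loss was fitted against DMSO.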
Sequence of Heat shock factor protein 1 (Homo sapiens) (Q00613 whole entry, looked up, the tested form may be a part): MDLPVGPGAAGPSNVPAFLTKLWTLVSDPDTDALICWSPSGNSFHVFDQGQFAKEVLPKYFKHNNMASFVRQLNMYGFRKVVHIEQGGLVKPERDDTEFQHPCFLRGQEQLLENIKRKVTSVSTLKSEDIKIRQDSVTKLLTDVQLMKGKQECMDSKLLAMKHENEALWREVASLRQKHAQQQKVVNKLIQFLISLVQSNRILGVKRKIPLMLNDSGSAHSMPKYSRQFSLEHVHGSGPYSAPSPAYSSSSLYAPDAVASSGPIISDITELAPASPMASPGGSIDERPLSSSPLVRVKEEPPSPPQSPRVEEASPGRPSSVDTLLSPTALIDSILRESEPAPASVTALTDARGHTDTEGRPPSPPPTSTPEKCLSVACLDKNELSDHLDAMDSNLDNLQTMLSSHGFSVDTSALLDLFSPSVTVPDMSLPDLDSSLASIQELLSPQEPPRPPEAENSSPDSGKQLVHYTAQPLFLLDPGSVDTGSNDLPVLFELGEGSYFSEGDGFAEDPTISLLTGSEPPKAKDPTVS

For experiment [16], the target named is Transcription factor Sp1 (Homo sapiens) (UniProt P08047). The experiment is described as follows: ATG_Sp1_CIS: Attagene CIS-FACTORIAL HepG2 Assay for human Specificity Protein 1 (Sp1) (AID 2282961). Particulars: HepG2 Sp1 cis-reporter transcription, actives raise or lower the signal. A digest of the protocol: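 Endogenous Sp1 activity was gauged in human liver HepG2 cells bearing transfected reporter units under a cis-regulating promoter. After 24 h dosing, reporter mRNA was quantified by RT-PCR with capillary electrophoresis, and activity fitted bidirectionally versus DMSO.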
Sequence of Transcription factor Sp1 (Homo sapiens) (P08047 whole entry, looked up): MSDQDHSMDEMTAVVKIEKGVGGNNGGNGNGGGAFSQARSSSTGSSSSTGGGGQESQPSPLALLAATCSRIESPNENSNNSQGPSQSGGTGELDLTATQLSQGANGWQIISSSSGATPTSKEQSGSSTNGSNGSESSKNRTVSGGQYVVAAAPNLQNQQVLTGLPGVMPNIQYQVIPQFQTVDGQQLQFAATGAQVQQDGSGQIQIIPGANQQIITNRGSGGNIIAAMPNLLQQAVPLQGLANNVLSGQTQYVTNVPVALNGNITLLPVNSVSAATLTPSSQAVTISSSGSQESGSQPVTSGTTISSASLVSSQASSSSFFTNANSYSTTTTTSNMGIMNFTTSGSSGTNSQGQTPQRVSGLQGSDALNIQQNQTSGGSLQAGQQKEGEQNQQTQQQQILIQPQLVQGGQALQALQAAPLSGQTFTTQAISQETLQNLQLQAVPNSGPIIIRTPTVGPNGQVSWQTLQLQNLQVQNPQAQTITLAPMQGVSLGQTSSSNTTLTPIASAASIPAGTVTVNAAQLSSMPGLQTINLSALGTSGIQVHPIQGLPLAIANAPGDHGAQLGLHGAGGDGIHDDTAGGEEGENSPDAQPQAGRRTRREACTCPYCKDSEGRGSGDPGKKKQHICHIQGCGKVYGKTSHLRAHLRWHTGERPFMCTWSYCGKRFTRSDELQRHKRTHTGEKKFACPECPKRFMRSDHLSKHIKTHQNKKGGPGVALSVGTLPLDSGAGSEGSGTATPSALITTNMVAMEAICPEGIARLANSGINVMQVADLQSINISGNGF

Experiment [17] can be described thus: ATG_TA_CIS: Attagene CIS-FACTORIAL HepG2 Assay for human TA Basal Promoter (AID 2282964). The following applies: HepG2 Attagene CIS-factorial TA basal promoter reporter; actives raise or lower the signal. The method, boiled down:
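Steps: transfect HepG2 with MRTUs; dose 24 h; isolate RNA, DNase-treat, reverse-transcribe; PCR and FAM-label reporter cDNA; digest with HpaI 2h at 37 C; run capillary electrophoresis. Activity fitted both directions against DMSO.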

Experiment [18] is described as follows: ATG_TCF_b_cat_CIS: Attagene CIS-FACTORIAL HepG2 Assay for human T-Cell-Factor with beta-catenin (TCF/b-cat) (AID 2282965). Particulars: HepG2 TCF/beta-catenin cis-reporter transcription, actives raise or lower the signal. A digest of the protocol: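 In this cis-format system, transfected HepG2 cells report endogenous transcription factor activity. Readout after 24 h exposure is reporter transcript abundance from RT-PCR and capillary electrophoresis, analysed for gain or loss of signal versus DMSO.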

The nature of experiment [19]: ATG_PBREM_CIS: Attagene CIS-FACTORIAL HepG2 Assay for human Phenobarbital-responsive Enhancer Module (PBREM) (AID 2282955). The following applies: HepG2 PBREM cis-reporter, Attagene multiplexed transcription; actives raise or lower the signal. A digest of the protocol: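 Fluorescence of labelled reporter cDNA fragments, resolved by capillary electrophoresis, gives mRNA induction in transfected HepG2 cells treated for 24 h; DMSO serves as negative control and baseline.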

The source made the active and inactive calls. How the source made its calls: active means hit-call score of the fitted dose curve at least 0.9, where 1 is the maximum; inactive means score below 0.9.

For orientation: AC50 means the midpoint of the concentration-response curve, whichever way the signal moves.

Sequence of Signal transducer and activator of transcription 3 (Homo sapiens) (P40763 whole entry, looked up): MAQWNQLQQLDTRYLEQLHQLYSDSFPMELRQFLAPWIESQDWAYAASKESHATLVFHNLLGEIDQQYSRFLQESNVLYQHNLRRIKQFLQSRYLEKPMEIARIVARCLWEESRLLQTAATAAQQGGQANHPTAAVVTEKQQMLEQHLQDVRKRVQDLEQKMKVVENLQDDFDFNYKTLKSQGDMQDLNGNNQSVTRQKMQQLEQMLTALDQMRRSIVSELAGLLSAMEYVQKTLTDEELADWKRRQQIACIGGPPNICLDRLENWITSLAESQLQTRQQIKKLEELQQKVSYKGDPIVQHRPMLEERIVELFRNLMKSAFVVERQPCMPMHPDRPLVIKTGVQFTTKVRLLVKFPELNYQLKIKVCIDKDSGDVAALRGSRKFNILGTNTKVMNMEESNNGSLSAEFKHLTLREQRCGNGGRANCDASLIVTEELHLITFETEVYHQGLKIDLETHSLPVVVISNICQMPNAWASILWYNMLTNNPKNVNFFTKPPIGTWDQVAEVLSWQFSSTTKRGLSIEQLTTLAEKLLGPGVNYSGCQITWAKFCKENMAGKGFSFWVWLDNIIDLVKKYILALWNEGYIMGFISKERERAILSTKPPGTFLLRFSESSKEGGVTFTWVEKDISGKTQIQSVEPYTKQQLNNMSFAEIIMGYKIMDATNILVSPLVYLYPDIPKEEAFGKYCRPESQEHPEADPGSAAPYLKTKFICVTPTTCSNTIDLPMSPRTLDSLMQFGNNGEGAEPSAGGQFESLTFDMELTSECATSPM
Sequence of Hypoxia-inducible factor 1-alpha (Homo sapiens) (Q16665 whole entry, looked up): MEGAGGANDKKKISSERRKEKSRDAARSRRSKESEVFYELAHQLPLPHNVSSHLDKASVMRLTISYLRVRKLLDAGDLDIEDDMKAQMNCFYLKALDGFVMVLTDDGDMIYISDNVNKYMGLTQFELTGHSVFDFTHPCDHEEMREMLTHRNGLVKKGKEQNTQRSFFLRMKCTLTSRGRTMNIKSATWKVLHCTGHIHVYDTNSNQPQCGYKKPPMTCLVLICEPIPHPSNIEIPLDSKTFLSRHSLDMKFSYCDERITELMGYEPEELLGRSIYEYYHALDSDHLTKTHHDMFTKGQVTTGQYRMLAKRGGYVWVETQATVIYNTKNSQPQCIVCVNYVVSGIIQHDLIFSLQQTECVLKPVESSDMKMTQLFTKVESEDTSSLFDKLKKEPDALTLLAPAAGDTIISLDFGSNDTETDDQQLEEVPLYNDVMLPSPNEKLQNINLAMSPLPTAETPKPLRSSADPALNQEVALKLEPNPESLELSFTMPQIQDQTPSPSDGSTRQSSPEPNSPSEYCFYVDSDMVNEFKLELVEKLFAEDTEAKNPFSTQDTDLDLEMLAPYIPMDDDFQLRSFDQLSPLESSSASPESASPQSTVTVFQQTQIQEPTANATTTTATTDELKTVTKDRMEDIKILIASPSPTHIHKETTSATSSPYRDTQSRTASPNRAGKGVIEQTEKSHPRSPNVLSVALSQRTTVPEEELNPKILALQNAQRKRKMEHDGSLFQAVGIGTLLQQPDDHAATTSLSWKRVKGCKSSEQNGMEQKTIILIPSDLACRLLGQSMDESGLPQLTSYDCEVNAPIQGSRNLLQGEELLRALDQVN
Sequence of Hepatocyte nuclear factor 6 (Homo sapiens) (Q9UBC0 whole entry, looked up, the tested form may be a part): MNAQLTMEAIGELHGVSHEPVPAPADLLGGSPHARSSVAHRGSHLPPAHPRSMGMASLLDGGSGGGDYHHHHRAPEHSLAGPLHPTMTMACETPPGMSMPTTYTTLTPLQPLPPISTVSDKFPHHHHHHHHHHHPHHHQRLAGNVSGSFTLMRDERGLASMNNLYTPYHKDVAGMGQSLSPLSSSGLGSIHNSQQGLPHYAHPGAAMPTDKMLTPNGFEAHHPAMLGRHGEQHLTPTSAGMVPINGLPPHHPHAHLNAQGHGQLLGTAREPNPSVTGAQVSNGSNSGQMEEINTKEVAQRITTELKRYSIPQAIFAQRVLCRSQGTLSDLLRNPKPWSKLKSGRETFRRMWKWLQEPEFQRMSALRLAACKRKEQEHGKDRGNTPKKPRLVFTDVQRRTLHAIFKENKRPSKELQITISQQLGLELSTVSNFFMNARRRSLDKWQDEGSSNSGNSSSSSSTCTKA

Take `COc1ccc(CCC(C)=O)cc1`: the molecule was classed as inactive in experiment [1], in experiment [2], in experiment [3], in experiment [4], in experiment [5] and in experiment [6]. Further, the outcome in [7], in experiment [8], in [9], in [10], in experiment [11] and in [12] was inactive. In addition, the molecule was called inactive in experiment [13].
`CCCCC(CC)(CO)CO`: the result in experiment [1], in experiment [2], in [3], in experiment [14], in experiment [4] and in experiment [5] was inactive. The result in [15], in experiment [6], in experiment [7], in [8], in experiment [9] and in [10] was inactive. For the same molecule, the result in experiment [11], in [16], in [12], in experiment [13], in experiment [17] and in experiment [18] was inactive.
Turning to `C1=CC2C3C=CC(C3)C2C1` (stereo not given), the call in experiment [1], in experiment [2], in experiment [3], in experiment [14], in experiment [5] and in [15] was inactive. Further, the outcome in experiment [6], in [19], in [7], in [11], in [12] and in experiment [13] was inactive. Besides, the call in [17] and in experiment [18] was inactive. The AC50 in experiment [8] was 36.3 µM (active).
Turning to `COc1cc(Cl)c(OC)cc1N`, the molecule was classed as inactive in [1], in experiment [2], in [3], in [14], in [4] and in [5]. Moreover, the outcome in experiment [15], in experiment [6], in experiment [7], in experiment [9], in experiment [11] and in [16] was inactive. Besides, the molecule was called inactive in experiment [12], in [13] and in experiment [18]. Besides, in experiment [8], the AC50 was 62.4 µM (active).
For the molecule `CC(=O)OCCCc1ccccc1`, the call in [1], in [2], in [3], in [14], in experiment [4] and in experiment [5] was inactive. For the same molecule, the result in experiment [15], in [6], in experiment [7], in [10], in experiment [16] and in experiment [12] was inactive. The result in experiment [13], in experiment [17] and in experiment [18] was inactive. For the same molecule, the half-maximal activity concentration (AC50) in experiment [8] is 27.4 µM (active).
As to `COC(=O)c1ccc(OC)cc1`, the molecule was called inactive in experiment [1], in experiment [2], in experiment [3], in experiment [14], in experiment [4] and in [5]. Besides, the outcome in experiment [15], in experiment [6], in [8], in experiment [11], in experiment [16] and in experiment [12] was inactive. The molecule was classed as inactive in [13], in experiment [17] and in [18].
For `O=P(O)(O)O`, the molecule was classed as inactive in experiment [1], in [2], in [3], in experiment [14], in experiment [4] and in [5]. The outcome in [6], in experiment [7], in experiment [8], in experiment [10], in [11] and in [16] was inactive. Besides, the result in experiment [12], in [13], in experiment [17] and in experiment [18] was inactive.
As to `C=Cc1ccncc1`, the call in experiment [1], in experiment [3], in experiment [14], in [4], in experiment [13] and in experiment [17] was inactive. Further, the AC50 was 55.9 µM (active) in [2]; 33.9 µM (active) in [5]; 28.2 µM (active) in [6]; 33.1 µM (active) in [7]; 33.1 µM (active) in [8]; 13.5 µM (active) in experiment [9]. Moreover, the AC50 in experiment [11] is 21.8 µM (active); in experiment [16] it was 27.1 µM (active); in experiment [12], 17.1 µM (active); in experiment [18], 57 µM (active).
